# Measured values from PubChem BioAssay AID624396 (The Scripps Research Institute Molecular Screening Center, 2012).
# Activity calls are given as the source filed them.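 How the source made its calls: active means over 15% of cells apoptotic at 25 µM, or half-maximal dose of 10 µM or lower; inactive means the rest.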
# System: BCL2 1863
# Test: apoptosis induction in cancer cell lines, late-stage follow-up, mechanism study for MCL1-BIM inhibitor project, imaging, DAPI staining, cell line panel, probe (AID 624396)
# Conditions: DAPI nuclear morphology, at 25 µM, stronger effect = higher value
structure (smiles),measurement,value
CCN1CCN(C(c2ccc(C(F)(F)F)cc2)c2ccc3cccnc3c2O)CC1 (stereo unspecified),apoptosis,21% (active)
